Some test systems named below: NCI-H23 lung; NCI-H226 lung; NCI-H322M lung; NCI-H460 lung; HOP-92 NSCLC; NCI-H522 lung; A549/ATCC NSCLC; 786-0 renal; COLO 205 colon; DU-145 prostate; K-562 leukemia; MALME-3M melanoma; MDA-MB-231 breast; SF-268 CNS; SF-539 CNS; UACC-257 melanoma; M14 melanoma; RXF 393 renal; SF-295 CNS.
Experiment in all cases: NCI-60 one-dose screen, 48 h (100 = growth as untreated, 0 = no growth, -100 = all killed)
Common to all, as to settings: 10 µM unless noted

Compounds without any hit were thinned out: in the full panel of roughly 83,000, 20% have a hit.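 Negative percent growth values reflect cell death: -40 means 40% of the cells present at the start died, and -100 means all died.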 Unmarked numbers belong to inactive results. Calls of active or inactive are those of the source. How the source made its calls: active means growth percent below 10; inactive means the rest.

As for `O=C(O)C(O)C(O)C(=O)O.[NH-]C1CCCCC1[NH-].[Pt+2]` (stereo not drawn), the growth was 107% in the assay with NCI-H23 lung; 102% with NCI-H226 lung; 117% in the assay with NCI-H322M lung; 103% in the assay with NCI-H460 lung; 100% in the assay with HOP-92 NSCLC; 93.5% in the assay on NCI-H522 lung. Further, the growth in the assay with A549/ATCC NSCLC is 111%; in the assay with 786-0 renal, 99.9%; with COLO 205 colon, 106%; in the assay on DU-145 prostate, 107%; in the assay with K-562 leukemia, 105%; in the assay with MALME-3M melanoma, 127%. Further, the growth was 98.7% in the assay on MDA-MB-231 breast; 104% in the assay with SF-268 CNS; 105% with SF-539 CNS; 122% in the assay on UACC-257 melanoma; 103% in the assay with M14 melanoma.
Turning to `CCCCCCCCCC(=O)Oc1ccc(/C(=C(/C)c2ccccc2)c2ccc(OCCN3CCCC3)cc2)cc1`, the growth in the assay on NCI-H23 lung was 26.8%; in the assay on NCI-H226 lung, 65.7%; with NCI-H322M lung, 32.8%; in the assay on NCI-H460 lung, -7.47% (active); with HOP-92 NSCLC it was -19% (active); in the assay on NCI-H522 lung it was -26.3% (active). The growth is 11.3% in the assay with A549/ATCC NSCLC; -58.6% (active) in the assay with 786-0 renal; -57.1% (active) with COLO 205 colon; 55.9% in the assay with DU-145 prostate; -12.4% (active) with K-562 leukemia; -62% (active) with MALME-3M melanoma. Besides, the growth in the assay on MDA-MB-231 breast is -5.4% (active); with RXF 393 renal, -32.4% (active); in the assay on SF-268 CNS, 38.7%; in the assay with SF-295 CNS, -75.1% (active); with UACC-257 melanoma, -51.9% (active); in the assay on M14 melanoma, -57.8% (active).
As for `C=C(CN1CCN(c2cccc(C(F)(F)F)n2)CC1)c1ccc(C(=O)Nc2ccccc2N)cc1`, the growth in the assay with NCI-H23 lung is 35.5%; in the assay on NCI-H226 lung, 84.2%; with NCI-H322M lung, 45.8%; in the assay on NCI-H460 lung, 7.02% (active); in the assay on HOP-92 NSCLC, -12.1% (active); in the assay on A549/ATCC NSCLC, 27.3%. The growth in the assay on 786-0 renal is 7.8% (active); with COLO 205 colon, 1.41% (active); with DU-145 prostate, -23.7% (active); with K-562 leukemia it was 3.45% (active); with MALME-3M melanoma, 20%; in the assay on MDA-MB-231 breast, 33.5%. Further, the growth in the assay on RXF 393 renal was -19.5% (active); in the assay with SF-295 CNS it was 8.13% (active); in the assay with SF-539 CNS, 6.53% (active); in the assay with UACC-257 melanoma, 16.6%; in the assay on M14 melanoma, 18.5%.
Consider `O=C(Nc1cccc2[nH]c(C(F)(F)F)nc12)c1ccc(Br)cc1F`, for which the growth with NCI-H23 lung was 1.94% (active); in the assay with NCI-H226 lung it was 36.4%; in the assay on NCI-H322M lung, 57%; in the assay with NCI-H460 lung it was 15.1%; in the assay on HOP-92 NSCLC, -14.9% (active); in the assay with NCI-H522 lung, -7.83% (active). Further, the growth with A549/ATCC NSCLC is 16.7%; in the assay with 786-0 renal it was 35.8%; with COLO 205 colon it was 26%; in the assay on DU-145 prostate, 46.8%; with K-562 leukemia, 13%; with MALME-3M melanoma, 17.9%. In addition, the growth is 30.7% with MDA-MB-231 breast; 51.8% in the assay with RXF 393 renal; 29.1% in the assay on SF-268 CNS; 35.3% with SF-295 CNS; 40.1% with UACC-257 melanoma; 48.7% with M14 melanoma.
`CC(C)Oc1nc2c(c(=O)n(C)c(=O)n2C)n1C`: the growth is 96% in the assay on NCI-H23 lung; 97.1% in the assay on NCI-H226 lung; 94.4% in the assay with NCI-H322M lung; 105% in the assay on NCI-H460 lung; 102% in the assay on HOP-92 NSCLC; 80.9% in the assay on NCI-H522 lung. The growth in the assay with A549/ATCC NSCLC is 84.7%; with 786-0 renal it was 104%; in the assay on COLO 205 colon it was 102%; with DU-145 prostate, 105%; in the assay with K-562 leukemia it was 95%; with MALME-3M melanoma, 107%. Further, the growth with MDA-MB-231 breast was 103%; in the assay with RXF 393 renal it was 116%; with SF-268 CNS, 100%; in the assay on SF-295 CNS, 101%; in the assay with UACC-257 melanoma it was 88%; in the assay on M14 melanoma it was 107%.
Turning to `NC(=S)N/N=C/c1cc(-c2cccc(N)c2)ccn1`, the growth with NCI-H23 lung was 23.1%; in the assay on NCI-H226 lung, 16.5%; in the assay with NCI-H322M lung, 8.21% (active); with NCI-H460 lung, 5.59% (active); with HOP-92 NSCLC it was 39.7%; in the assay with NCI-H522 lung it was -17.3% (active). Further, the growth in the assay on A549/ATCC NSCLC was 21.7%; in the assay on 786-0 renal it was 31.4%; with COLO 205 colon, 25.5%; with DU-145 prostate, 28.1%; with K-562 leukemia, 14.9%; with MALME-3M melanoma, 15.6%. The growth with MDA-MB-231 breast is 57.6%; in the assay on RXF 393 renal, 34.5%; with SF-268 CNS, 21.2%; in the assay with SF-295 CNS it was 9.47% (active); in the assay with UACC-257 melanoma, 29.3%; in the assay with M14 melanoma, 1.75% (active).
Take `c1ccc2c(Nc3cccc4ccccc34)cccc2c1`: the growth in the assay on NCI-H23 lung is 73.4%; in the assay on NCI-H226 lung, 72.3%; with NCI-H322M lung, 103%; in the assay on NCI-H460 lung, 42.9%; in the assay with HOP-92 NSCLC, 28.1%; in the assay on NCI-H522 lung, 46.4%. For the same molecule, the growth with A549/ATCC NSCLC was 48.1%; with 786-0 renal it was 81.2%; with COLO 205 colon, 58.3%; in the assay with DU-145 prostate, 86.4%; in the assay on K-562 leukemia, 11.2%; with MALME-3M melanoma it was 50%. Moreover, the growth with MDA-MB-231 breast was 46%; in the assay with RXF 393 renal it was 83.8%; in the assay with SF-268 CNS, 72.7%; with SF-295 CNS, 69.1%; in the assay with SF-539 CNS, 56.9%; with UACC-257 melanoma, 80.3%. Besides, the growth in the assay on M14 melanoma was 30.3%.
`CCOC(=O)/C=C/C(=O)[C@H](CC(C)C)NC(=O)[C@H](Cc1ccccc1)NC(=O)OCc1ccccc1`: the growth is 91% in the assay with NCI-H23 lung; 102% with NCI-H226 lung; 103% with NCI-H322M lung; 84.9% in the assay on NCI-H460 lung; 79.7% in the assay on HOP-92 NSCLC; 18% in the assay on NCI-H522 lung. For the same molecule, the growth is 73.3% with A549/ATCC NSCLC; 30% in the assay on 786-0 renal; 67.5% in the assay on COLO 205 colon; 68.3% in the assay with DU-145 prostate; 5.9% (active) in the assay with K-562 leukemia; 103% with MALME-3M melanoma. Also, the growth in the assay on MDA-MB-231 breast was 63.5%; with RXF 393 renal it was 26.8%; with SF-268 CNS, 84.8%; with SF-295 CNS it was 99.7%; with UACC-257 melanoma, 70.7%; in the assay on M14 melanoma it was 65.6%.

The values above are taken from PubChem BioAssay (NCI).
